# Most compounds without a hit are left out; they make up all but 3% or so of the library.
# FBA Mtb inh = Mtb FBA enzyme inhibitors, primary screen, biochemical, fluorescence, strain H37Rv; AID 588726, 2011; actives 2.3% (n = 360,000); inhibition, % at 1 µM; Fructose-bisphosphate aldolase (Mycobacterium tuberculosis (strain ATCC 25618 / H37Rv)), …; purified M. tuberculosis FBA, fluorescence read-out; in the data active = inhibition above about 27%
# Rv3671c inh = Rv3671c serine protease inhibitors, primary screen, biochemical, fluorescence polarization, M. tuberculosis H37Rv; AID 2606, 2010; actives 0.048% (n = 320,000); inhibition, % at 5.96 µM; in the data active = inhibition above about 38%;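 note: extracellular domain of Rv3671c used as enzyme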
# Target sequence (P9WHR9 whole entry, looked up, the tested form may be a part): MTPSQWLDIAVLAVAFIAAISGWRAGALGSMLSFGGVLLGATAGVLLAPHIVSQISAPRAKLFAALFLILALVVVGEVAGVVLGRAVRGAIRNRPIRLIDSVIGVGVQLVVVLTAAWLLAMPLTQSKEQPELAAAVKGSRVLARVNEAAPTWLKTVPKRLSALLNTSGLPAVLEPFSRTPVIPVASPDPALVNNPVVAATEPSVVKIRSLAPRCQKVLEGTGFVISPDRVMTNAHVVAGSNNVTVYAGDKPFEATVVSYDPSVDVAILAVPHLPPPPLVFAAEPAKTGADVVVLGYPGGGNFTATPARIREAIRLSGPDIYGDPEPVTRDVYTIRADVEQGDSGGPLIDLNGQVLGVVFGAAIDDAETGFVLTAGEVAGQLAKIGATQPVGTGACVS
# Mtb BioA inh = M. tuberculosis BioA enzyme inhibitors, primary screen, biochemical, plate reader, single point, HTS; purified M. tuberculosis BioA enzyme; inhibition, % at 9.99 µM; actives 0.096% (n = 360,000); AID 602481, 2012; in the data active = inhibition above about 40%
# GDH-TPI inh = GDH-TPI coupling enzyme inhibitors, primary screen, artefact control for M. tuberculosis FBA inhibitor project, biochemical, absorbance, full deck | GDH-TPI coupled enzyme counterscreen, NADH absorbance | inhibition, % at 4.8 µM | actives 1.2% (n = 360,000) | AID 588335, 2011; in the data active = inhibition above about 30%
# FadD28 binding = inhibitors of FadD28 bisubstrate probe binding, primary screen, biochemical, fluorescence polarization, single point; Mycobacterium tuberculosis FadD28 fatty-acid-AMP ligase; inhibition, % at 12.5 µM; actives 0.22% (n = 360,000); AID 588549, 2011; in the data active = inhibition above about 8.5%, passing the limit was not always enough
# A number is an active result; 0 = inactive; - = no result given; + = active, no number.
SMILES,FBA Mtb inh,Rv3671c inh,Mtb BioA inh,GDH-TPI inh,FadD28 binding
COC(=O)c1ccc(NC2CC(=O)N(c3ccccc3C)C2=O)cc1 (stereo unspecified),0,0,0,0,0
OCc1cc(C(O)CNCCCCCCOCCCCc2ccccc2)ccc1O (stereo unspecified),28,0,0,0,0
Cc1cccc(NC(=O)CN2C(=O)N/C(=C/c3cc(C)n(C)c3C)C2=O)c1,0,-,-,0,0
COc1ccccc1CNC(=O)COc1cc2c(c3oc(=O)cc(C)c13)CCC(C)(C)O2,189,0,0,0,0
C[C@H](CO)N1C[C@H](C)[C@@H](CN(C)S(=O)(=O)c2cn(C)cn2)Oc2ccc(NC(=O)Nc3cccc4ccccc34)cc2CC1=O,-,-,0,-,-
CC(C)c1nc2oc3c(NCC4CCCO4)ncnc3c2c2c1COC(C)(C)C2 (stereo unspecified),0,-,0,0,0
CC[C@H](C)/C=C(C)/C=C/c1cc2c(cn1)C(=O)[C@@](C)(OC(C)=O)C(O)=C2Cl,0,-,0,0,11
COc1cccc(NC(=O)C[C@@H]2CC[C@@H]3[C@@H](COc4ccc(NC(=O)c5ccccc5F)cc4C(=O)N3C)O2)c1,-,-,0,-,-
CCC(C(=O)Nc1cccc(C(=O)O)c1C)c1ccccc1 (stereo unspecified),143,0,-,0,0
CC(=O)c1ccc(N2CCN(C(=O)CCCc3nc4ccccc4s3)CC2)cc1,0,0,-,32,0
CO[C@@H]1CN(C)C(=O)c2ccc(NS(=O)(=O)c3ccc(C)cc3)cc2OC[C@@H](C)N(Cc2ccccn2)C[C@H]1C,-,-,0,-,-
COCCNC(=O)Cc1c(C)c2cc3c(cc2oc1=O)OC(C)(C)CC3,164.9,-,0,0,0
O=C(Cn1cc(COc2cccc([N+](=O)[O-])c2)nn1)c1ccc(O)cc1,0,-,0,0,0
CN(C)/C(CN1CCN(C=O)CC1)=C1\N=C(c2ccccc2)OC1=O,0,0,0,35.5,0
COc1c(C=O)c2c(c(OC)c1OC)-c1ccc(OC)c(=O)cc1C(NC(C)=O)CC2 (stereo unspecified),0,-,-,32,0
CCC(=O)Nc1ccc2c(c1)C(=O)N(C)[C@H]1CC[C@@H](CC(=O)O)O[C@@H]1CO2,-,-,0,-,-
O=C1/C(=C\c2cccc(O)c2O)SC(=S)N1Cc1ccccc1,0,0,0,0,0
COc1ccc(/C=C2\SC(=O)N(CCC(=O)Nc3ccc(S(=O)(=O)Nc4nccs4)cc3)C2=O)cc1,0,0,-,0,0
OCCCNc1nc(-c2ccccc2)c2cc(Br)ccc2n1,0,0,0,0,0
O=c1c2[nH]c3ccc(Br)cc3c2ncn1Cc1ccncc1,-,0,-,-,-
Nc1nonc1-n1nnc(C(=O)N/N=C/c2ccc(F)cc2)c1-c1ccc2c(c1)OCO2,0,0,0,0,0
CO[C@H]1CN(C)C(=O)c2cc(NC(=O)Cc3ccccc3)ccc2OC[C@H](C)N(C(C)=O)C[C@@H]1C,-,-,0,-,-
N#Cc1nc(COc2ccccc2)oc1N1CCN(Cc2ccccc2)CC1,0,0,0,0,0
COc1cccc(CNC(=O)COc2cc3c(c4oc(=O)cc(C)c24)CCC(C)(C)O3)c1,168,0,0,0,0
Cc1cc(=O)oc2c3c(cc(OCC(=O)NCc4cccnc4)c12)OC(C)(C)CC3,+,0,0,0,0
SMILES,FBA Mtb inh,Rv3671c inh,Mtb BioA inh,GDH-TPI inh,FadD28 binding
N#CC(C(=O)NC1CC1)c1nc2ccccc2nc1N1CCN(C/C=C/c2ccccc2)CC1 (stereo unspecified),0,0,0,0,0
CC(=O)OCC1OC(n2ccc3ccccc32)C(OC(C)=O)C(OC(C)=O)C1OC(C)=O (stereo unspecified),0,0,0,0,0
COC(=O)Cc1cc(=O)[nH]c(Nc2nc3ccccc3o2)n1,0,0,0,36.9,0
COc1cc2c(cc1OC)-c1cc(NC3CC3)nc(=O)n1CC2,0,0,-,37,0
O=C(/C=C/c1ccccc1)Nc1scc(-c2ccccc2)c1C(=O)O,0,-,-,0,0
O=S(=O)(c1cccc(-c2cn3ccccc3n2)c1)N1CCCCC1,0,0,0,0,0
COc1ccc(S(=O)(=O)N(C)C[C@H]2Oc3ccc(NC(=O)Nc4ccccc4)cc3C(=O)N([C@H](C)CO)C[C@H]2C)cc1,-,-,0,-,-
CC1S/C(=N/N=C/c2cccs2)NC1=O (stereo unspecified),0,0,0,42,0
O=C(C[C@@H]1CC[C@@H]2[C@H](COC[C@@H](O)CN2C(=O)Nc2ccc(F)cc2)O1)NCCc1ccccc1,-,-,0,-,-
Cc1noc(C)c1S(=O)(=O)Nc1cccc2c1O[C@H](CN(C)S(=O)(=O)c1cn(C)cn1)[C@H](C)CN([C@H](C)CO)C2=O,-,-,0,-,-
O=C(O)c1cc(-c2ccc3ccccc3n2)nc2ccccc12,0,0,0,0,0
C#CCn1cc(/C=N/NC(=O)c2cc3ccccc3o2)c2ccccc21,0,0,-,32,0
Cc1cc(C)n2nc3nc4c(cc3c2n1)CCCC4,+,0,0,0,0
CO[C@H]1CN(C)C(=O)c2cc(NC(=O)Cc3ccccc3)ccc2OC[C@@H](C)NC[C@@H]1C,-,-,0,-,-
O=C(CCN1C(=O)/C(=C/c2cccs2)SC1=S)Nc1ccc(C(=O)O)c(O)c1,0,0,0,0,0
C[C@@H](NC(=O)C[C@H]1C[C@@H]2c3cc(NC(=O)c4ccc5c(c4)OCO5)ccc3O[C@@H]2[C@H](CO)O1)c1ccccc1,-,-,0,-,-
O=C(/C=C/c1ccco1)Nc1scc(-c2ccccc2)c1C(=O)O,0,0,0,66.2,0
CCCN1C[C@@H](C)[C@@H](OC)CN(C)C(=O)c2ccc(NC(=O)Nc3cccc(OC)c3)cc2OC[C@@H]1C,-,-,0,-,-
CC(C)(C)NC(=O)CN(C(=O)C1(C)CC(=O)N=C2C=CC=CN21)C1CCCC1 (stereo unspecified),120,0,0,0,0
Cc1ccsc1/C=N/NC(=O)c1nnn(-c2nonc2N)c1C(C)C,0,0,0,34,0
Cn1c(=O)c2[nH]c(N=NN3CCCCC3)nc2n(C)c1=O,0,-,0,54.4,0
CCC(=O)Nc1cc2nn(-c3ccc(C)cc3)nc2cc1C,0,0,0,0,0
COc1ccc(-c2nc(C#N)c(N3CCCCC3)o2)cc1,+,0,0,0,-
Cn1c(=O)c2[nH]c(N3CCCCC3)nc2n(C)c1=O,0,0,0,0,0
CCS(=O)(=O)Nc1ccc2c(c1)C(=O)N(C)C[C@H](OC)[C@H](C)CN(C(=O)CN(C)C)[C@H](C)CO2,-,-,0,-,-
O=C(CCc1nc2ccccc2s1)N1CCN(c2ccccc2)CC1,0,0,-,0,0
C[C@H](CO)N1C[C@H](C)[C@@H](CN(C)C)Oc2cc(-c3cccnc3)ccc2S1(=O)=O,-,-,0,-,-
COC(=O)c1ccccc1NC=C1C(=O)OC2(CCCCC2)OC1=O,0,0,0,0,0
O=C(COC(=O)C1CCC(=O)N1)Nc1ccccc1Br (stereo unspecified),0,0,0,31.6,0
